This is an account of results in PubChem BioAssay (NCATS).

Inconclusive results are not listed. Calls of active or inactive are those of the source. Unless noted, calls come from the whole dose curve; as a rule, active = well fitted curve in the direction sought with a large enough effect; inconclusive = small, poorly fitted or top-dose-only effect, or another doubt; inactive = no such curve, though single readings can be large; an effect the other way counts as inactive or inconclusive.

Experiment [1] is described as follows: Primary redox qHTS assay for identification of artifact compounds. (AID 1845223).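 Note: 0% = DMSO and 100% = reference compound.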 Put shortly:
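Amplex Red (25 uM) and HRP (250 mU/mL) in HBSS, with compounds for 15 min, then 250 uM DTT for 30 min, room temperature, dark. Fluorescence 525/598 nm read; normalized to DMSO and 10 uM DA3003; Hill fit.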
In general terms: Quantitative high-throughput screening tests each substance at several concentrations.

A further experiment relates to CAOV3. The experiment is described as follows: Primary qHTS to identify gynecologic anti-cancer compounds using libraries of approved drugs and bioactive compounds (AID 1345084). Note: nearly all actives have a fitted effect of over 55% in size. Note: potency is the fitted concentration of half-maximal effect. The following applies: Gynecologic cancer cell panel viability, ATPlite luminescence, 48 h; series mostly up to 57.5 µM. Put shortly:
(§1)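 Cells, 1,000 per well, were allowed to settle for 16 h at 37 C before compound addition. Five concentrations were tested for 48 h, and viability was read by ATPlite luminescence after 15 min at room temperature.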

Another experiment deals with PA-1. The description is as above. The following applies: Gynecologic cancer cell panel viability, ATPlite luminescence, 48 h; series mostly up to 57.5 µM. Put shortly:
as §1
A general note: ATP-based viability assays read luminescence as a measure of living cells.

The test system of a further experiment is SKOV3. Described as above. The following applies: Gynecologic cancer cell panel viability, ATPlite luminescence, 48 h; series mostly up to 57.5 µM. Put shortly: as §1
A further experiment relates to Tov-21-G. The description is as above. The following applies: Gynecologic cancer cell panel viability, ATPlite luminescence, 48 h; series mostly up to 57.5 µM. Put shortly: as §1
Experiment [2] is described as follows: Drug repurposing screens with cells derived from glioblastoma tumor samples (AID 1345199). For activity, negative = cell killing: % is set by controls: 0 for no effect and ±100 for the full control effect. Note: nearly all actives have a fitted effect of over 40% in size. Note: potency is the fitted concentration of half-maximal effect. The following applies: GBM patient neurospheres viability, ATP luminescence, 48 h. Put shortly: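 Four patient lines of CD133+ GBM neurospheres were screened at several concentrations; hits were retested in those lines plus three slower-growing GBM lines, using 48-hour treatment and ATP-based viability.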

In experiment [3] the target is Cytochrome P450 2D6 (Homo sapiens) (UniProt P10635). Nature of the experiment: Cytochrome P450 family 2 subfamily D member 6 (CYP2D6) small molecule antagonists: luciferase biochemical (cell-free) qHTS assay (AID 1645840; active = well fitted curve in the direction sought with a large enough effect in the repeat runs; an effect the other way counts as inactive or inconclusive; note: nearly all actives have a fitted effect of over 55% in size; note: potency is the fitted concentration of half-maximal effect; for activity change, negative = inhibition: % is set by controls: 0 for no effect and ±100 for the full control effect). Put shortly: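 P450-Glo luminescent screen: recombinant CYP2D6 enzyme–proluciferin substrate mix preincubated with compound 10 min at room temperature, then NADPH regeneration added for 1 h at room temperature. Detection reagent added for 20 min; luciferin light read as relative luminescence units.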
Sequence of Cytochrome P450 2D6 (Homo sapiens) (P10635 whole entry, looked up): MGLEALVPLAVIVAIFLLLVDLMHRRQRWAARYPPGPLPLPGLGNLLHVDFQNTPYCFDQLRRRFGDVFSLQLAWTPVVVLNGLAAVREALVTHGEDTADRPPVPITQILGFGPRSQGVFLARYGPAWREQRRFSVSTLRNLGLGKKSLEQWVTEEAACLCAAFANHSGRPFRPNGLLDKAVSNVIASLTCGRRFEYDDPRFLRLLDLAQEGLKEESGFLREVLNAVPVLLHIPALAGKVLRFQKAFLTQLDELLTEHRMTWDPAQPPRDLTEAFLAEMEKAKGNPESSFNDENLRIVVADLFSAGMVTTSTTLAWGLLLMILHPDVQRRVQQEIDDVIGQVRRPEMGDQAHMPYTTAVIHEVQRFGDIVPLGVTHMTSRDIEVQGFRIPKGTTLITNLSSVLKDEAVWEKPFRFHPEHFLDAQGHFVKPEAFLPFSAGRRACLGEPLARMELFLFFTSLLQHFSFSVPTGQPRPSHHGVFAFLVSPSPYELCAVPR

Experiment [4] concerns the target Cytochrome P450 2C9 (Homo sapiens) (UniProt P11712). The experiment is described as follows: Cytochrome P450 family 2 subfamily C member 9 (CYP2C9) small molecule antagonists: luciferase biochemical (cell-free) qHTS assay (AID 1645842; active = well fitted curve in the direction sought with a large enough effect in the repeat runs; an effect the other way counts as inactive or inconclusive; note: nearly all actives have a fitted effect of over 55% in size; note: potency is the fitted concentration of half-maximal effect; for activity change, negative = inhibition: % is set by controls: 0 for no effect and ±100 for the full control effect). Put shortly: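 Luminescence, after 20 min with luciferin detection reagent, reflected CYP2C9 turnover during a 1 h NADPH-driven reaction at 37C. Enzyme-substrate mix contained 0.4% bovine serum albumin and was preincubated with compound 10 min at room temperature.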

The target in experiment [5] is Luciferin 4-monooxygenase (Photinus pyralis) (UniProt P08659). The experiment is described as follows: Biochemical firefly luciferase enzyme assay for NPC (AID 624030).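 Note: purified P. pyralis luciferase at 10 nM with luciferin and ATP substrate; 0% = DMSO and -100% = full luciferase inhibition by PTC124 control; nearly all actives have a fitted effect of over 70% in size.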 In outline:
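Direct inhibition of firefly luciferase enzyme (10 nM final, 50 mM Tris Acetate) assessed by luminescence within 5 minutes. Percent activity scaled between DMSO and PTC124 positive control, with concentration-effect curves classified by fit quality and response.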

Experiment [6] deals with Zika virus NS2B-NS3 protease. The experiment is described as follows: Primary screen GU AMC qHTS for Zika virus inhibitors (AID 1347154).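 Note: 0% = no-inhibitor control and -100% = no-enzyme control; nearly all actives have a fitted effect of over 70% in size.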 Put shortly: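 Fluorogenic AMC-substrate cleavage by noncovalent NS2B-NS3 protease complex (25 nM, pH 8.0 Tris buffer with Tween 20) followed for 15 minutes at room temperature (~20% conversion). Percent inhibition from ex340/em450 signal change, fitted by 4-parameter Hill equation.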

Experiment [7] addresses Catechol O-methyltransferase (Homo sapiens) (UniProt P21964). The experiment is described as follows: Confirmatory Screen for Target Class Profiling of Small Molecule Inhibitors of Methyltransferases (AID 1745852; calls by dose curve; note: potency is the fitted concentration of half-maximal effect; for activity change, negative = inhibition: % is set by controls: 0 for no effect and ±100 for the full control effect). The following applies: MTase-Glo luminescence, SAH detection, recombinant enzyme; measured here: COMT max response; stronger effect = lower value.
The target of experiment [8] is Guanidinoacetate N-methyltransferase (Homo sapiens) (UniProt Q14353). The description is as above. The following applies: activity change, negative = inhibition: at 57.3 µM (top of the series) unless noted.
Experiment [9] concerns the target Nicotinamide N-methyltransferase (Homo sapiens) (UniProt P40261). The experiment is described as above. The following applies: MTase-Glo luminescence, SAH detection, recombinant enzyme; measured here: NNMT max response; stronger effect = lower value.
In experiment [10] the target is Phenylethanolamine N-methyltransferase (Homo sapiens) (UniProt P11086). Described as above. The following applies: MTase-Glo luminescence, SAH detection, recombinant enzyme; measured here: PNMT max response; stronger effect = lower value.
Sequence of Phenylethanolamine N-methyltransferase (Homo sapiens) (P11086 whole entry, looked up): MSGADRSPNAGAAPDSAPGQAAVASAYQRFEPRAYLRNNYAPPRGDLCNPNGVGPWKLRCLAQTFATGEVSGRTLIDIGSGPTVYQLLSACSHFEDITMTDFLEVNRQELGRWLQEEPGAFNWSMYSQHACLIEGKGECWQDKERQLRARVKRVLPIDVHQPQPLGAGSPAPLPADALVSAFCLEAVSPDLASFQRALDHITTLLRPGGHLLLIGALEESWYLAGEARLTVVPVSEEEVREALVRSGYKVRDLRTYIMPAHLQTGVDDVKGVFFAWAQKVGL
Experiment [11] in a line: qHTS to identify inhibitors of the type 1 interferon - major histocompatibility complex class I in skeletal muscle: primary screen against the NCATS Mechanism Interrogation Plate v5.0 (MIPE) Libary (AID 1347411).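 Note: plate controls were vehicle for no effect and reference inhibitor for full effect; nearly all actives have a fitted effect of over 65% in size.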 Put shortly: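 Cells were genome-edited human myoblasts carrying a HiBit tag on endogenous HLA-B. They were treated with IFN-beta (4.0 ng/ml) and titrated compounds (top 46 uM) for 24 hrs before lytic HiBiT detection.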

Sequence of Cytochrome P450 2C9 (Homo sapiens) (P11712 whole entry, looked up): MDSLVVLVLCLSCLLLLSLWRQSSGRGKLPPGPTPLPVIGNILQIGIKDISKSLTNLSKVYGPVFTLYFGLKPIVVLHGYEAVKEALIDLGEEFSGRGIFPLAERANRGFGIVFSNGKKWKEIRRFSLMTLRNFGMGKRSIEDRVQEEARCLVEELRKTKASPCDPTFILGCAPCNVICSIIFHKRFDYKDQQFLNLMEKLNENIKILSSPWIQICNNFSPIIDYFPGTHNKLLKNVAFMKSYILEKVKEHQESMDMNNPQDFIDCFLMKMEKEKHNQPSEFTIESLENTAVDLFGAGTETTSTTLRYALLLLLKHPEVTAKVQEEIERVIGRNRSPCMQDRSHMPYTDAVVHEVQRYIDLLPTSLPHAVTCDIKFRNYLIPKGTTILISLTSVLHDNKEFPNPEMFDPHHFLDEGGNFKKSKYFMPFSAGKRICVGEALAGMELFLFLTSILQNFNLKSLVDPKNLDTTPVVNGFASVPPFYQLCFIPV
Sequence of Nicotinamide N-methyltransferase (Homo sapiens) (P40261 whole entry, looked up): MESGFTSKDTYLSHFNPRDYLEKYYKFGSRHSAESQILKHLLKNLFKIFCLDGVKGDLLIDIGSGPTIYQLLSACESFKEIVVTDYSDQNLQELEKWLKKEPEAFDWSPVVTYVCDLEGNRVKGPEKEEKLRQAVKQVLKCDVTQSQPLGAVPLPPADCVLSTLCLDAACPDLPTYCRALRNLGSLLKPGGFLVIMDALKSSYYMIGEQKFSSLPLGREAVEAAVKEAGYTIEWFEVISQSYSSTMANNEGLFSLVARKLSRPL
Sequence of Catechol O-methyltransferase (Homo sapiens) (P21964 whole entry, looked up): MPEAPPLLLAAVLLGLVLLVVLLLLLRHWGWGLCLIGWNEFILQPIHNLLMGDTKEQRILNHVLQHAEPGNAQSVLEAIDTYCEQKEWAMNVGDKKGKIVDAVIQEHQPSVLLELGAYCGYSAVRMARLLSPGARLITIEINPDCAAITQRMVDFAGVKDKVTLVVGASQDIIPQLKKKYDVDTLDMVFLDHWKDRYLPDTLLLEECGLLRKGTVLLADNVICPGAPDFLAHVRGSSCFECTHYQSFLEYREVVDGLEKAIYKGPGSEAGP
Sequence of Luciferin 4-monooxygenase (Photinus pyralis) (P08659 whole entry, looked up): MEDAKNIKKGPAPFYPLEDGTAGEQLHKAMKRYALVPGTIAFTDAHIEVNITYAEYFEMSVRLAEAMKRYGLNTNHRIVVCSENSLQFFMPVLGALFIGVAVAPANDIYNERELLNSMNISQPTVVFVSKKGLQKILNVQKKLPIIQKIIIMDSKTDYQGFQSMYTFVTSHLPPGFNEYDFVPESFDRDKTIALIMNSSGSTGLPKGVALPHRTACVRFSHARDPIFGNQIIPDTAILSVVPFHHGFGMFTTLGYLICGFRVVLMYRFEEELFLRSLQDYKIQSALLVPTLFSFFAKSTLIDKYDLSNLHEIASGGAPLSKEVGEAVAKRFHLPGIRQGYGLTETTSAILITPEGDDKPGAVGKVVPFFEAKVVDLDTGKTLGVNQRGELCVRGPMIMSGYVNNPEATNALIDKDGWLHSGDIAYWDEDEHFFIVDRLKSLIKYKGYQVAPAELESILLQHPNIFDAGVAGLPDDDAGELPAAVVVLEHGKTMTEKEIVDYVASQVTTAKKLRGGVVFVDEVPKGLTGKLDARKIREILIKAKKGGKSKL

With `CC[C@H](C)[C@H]1O[C@]2(CC[C@@H]1C)C[C@@H]1C[C@@H](C/C=C(\C)[C@@H](O[C@H]3C[C@H](OC)[C@@H](O[C@H]4C[C@H](OC)[C@@H](O)[C@H](C)O4)[C@H](C)O3)[C@@H](C)/C=C/C=C3\CO[C@@H]4[C@H](O)C(C)=C[C@@H](C(=O)O1)[C@]34O)O2`, the Potency result (in experiment [1]; with CAOV3; in the experiment on PA-1; with SKOV3; in the experiment on Tov-21-G) was “inactive” each time. The activity, negative = cell killing in experiment [2] (at 46.1 µM (top of the series), tumour line C) was -34.4% (inactive). In addition, the Potency was 1.12 µM (active) in [2] (tumour line A), 3.98 µM (active) in experiment [2] (tumour line B) and 2.82 µM (active) in experiment [2] (tumour line D).
As for `c1ccc(-c2cnc(Nc3ccc(OCCN4CCCC4)cc3)s2)cc1`, the Potency in experiment [3] is 10.7 µM (active); in the experiment on SKOV3, 35.5 µM (active). Also, in experiment [1], the Potency result was “inactive”.
As to `COc1ccccc1-c1c[nH]c2ncc(-c3cncc(C(=O)N(C)C)c3)cc12`, the Potency in [4] is 3.38 µM (active); with PA-1, 31.6 µM (active).
As for `COc1cccc(NC[C@@H](O)Cn2c3ccc(Br)cc3c3cc(Br)ccc32)c1`, the Potency result in experiment [4] was “inactive”.
As to `CO[C@@H]1[C@@H](O[C@H]2O[C@@H](C)[C@H](O[C@@H]3C[C@](C)(O)[C@H](O)[C@@H](C)O3)[C@@H](N(C)C)[C@@H]2O)[C@@H](CC=O)C[C@@H](C)[C@@H](O[C@H]2CC[C@H](N(C)C)[C@H](C)O2)/C=C/C=C/C[C@@H](C)OC(=O)C[C@H]1O`, the Potency entry in the experiment with PA-1, in the experiment on SKOV3 and with Tov-21-G was “inactive” each time.
Regarding `C=C(C(=O)O)C1CC2=C(C)C(=O)CC2C(C)CC1O` (configuration not stated), the Potency entry (in experiment [1]; in the experiment with CAOV3; with SKOV3) was “inactive” throughout.
Consider `CCCCC(=O)N(Cc1ccc(-c2ccccc2-c2nn[nH]n2)cc1)C(C(=O)O)C(C)C` (configuration not stated), for which the Potency entry (in [5]; with PA-1; in the experiment with Tov-21-G) was “inactive” throughout.
For `C=C1C(=O)O[C@@H]2C[C@@]3(C)CCC[C@H](C)C3=C[C@H]12`, the Potency entry (in experiment [1]; in the experiment with PA-1) was “inactive” in each case.
As to `Cn1cnc(-c2nccc3c(=O)[nH]c(OCCCC(F)(F)F)nc23)c1`, the Potency result (in experiment [1]; in the experiment with CAOV3) was “inactive” each time. The Potency in the experiment with SKOV3 was 6.31 µM (active).
In the case of `CN(C)CC(=O)Nc1ccc2[nH]c(=O)c3ccccc3c2c1`, the Potency result (in [3]; with CAOV3; in the experiment on SKOV3) was “inactive” each time. In experiment [4], the Potency was 13.5 µM (active).
As for `CCN(CC)c1ccc(C(=C2C=CC(=[N+](CC)CC)C=C2)c2cc(S(=O)(=O)O)ccc2S(=O)(=O)[O-])cc1`, the Potency result in experiment [6] is “inactive”. Besides, the Potency in experiment [3] is 15.5 µM (active); in [4], 13.8 µM (active); in the experiment with CAOV3, 28.2 µM (active); with PA-1, 3.55 µM (active); in the experiment with Tov-21-G, 25.1 µM (active).
As to `CC1=CC(=O)[C@@]2(C(C)C)C[C@@H]12`, the activity in experiment [7] was -4.64%; in experiment [9] it was -30.7%; in [10], -13.4%. Also, the Potency in [8] is 48.2 µM (active). Further, the Potency entry (in experiment [1]; with SKOV3; with Tov-21-G) was “inactive” in each case.
Take `COc1ccc(-c2nc(-c3cc(C(F)(F)F)cc(C(F)(F)F)c3)n(Cc3ccc(C(N)=O)cc3)c2-c2ccc(OC)cc2)cc1`: the Potency in [4] is 5.35 µM (active). Also, the figures for the activity in [7], in experiment [9] and in [10] were 0.0984%, -7.68% and -1.33%, respectively. Moreover, the activity change, negative = inhibition in experiment [8] is -0.694%. The Potency entry with CAOV3, in the experiment with PA-1, in the experiment with SKOV3 and in the experiment on Tov-21-G was “inactive” throughout.
For `CC(C)c1ccc(NC(=O)C(c2ccccc2)N(C)C(=O)Cc2c[nH]c3ccccc23)cc1` (configuration not stated), the Potency in experiment [4] was 2.39 µM (active). Moreover, the Potency result (in [1]; in the experiment on PA-1; in the experiment on SKOV3; with Tov-21-G) was “inactive” in each case.
As for `CCOc1ccc(-c2nc(-c3cccc4c3CCC4NCCO)no2)cc1OCC` (configuration not stated), the Potency entry (in experiment [3]; in [4]; in experiment [1]; with PA-1; in the experiment on Tov-21-G) was “inactive” each time.
`O=C(/C=C/n1cnc(-c2cc(C(F)(F)F)cc(C(F)(F)F)c2)n1)NNc1cnccn1`: the Potency entry in experiment [1] was “inactive”. Besides, the Potency in the experiment with PA-1 is 10 µM (active).
Consider `CNc1nc(-c2ccc3c(N)n[nH]c3c2)cc(N2CC(C(=O)NC3CCCCC3)CCC2C)n1` (configuration not stated), for which the figures for the Potency in experiment [3] and in [4] were 23.9 µM (active) and 2.13 µM (active), respectively. The Potency entry in experiment [1] is “inactive”.
Take `C=C1C(=O)O[C@@H]2[C@H]1[C@H](O)C[C@]1(C)[C@@H](O)CC=C(C)[C@@H]21`: in the experiment on PA-1, the Potency entry is “inactive”.
Consider `C[C@H](NC(=O)C(C)(C)Oc1ccc(C(F)(F)F)cn1)[C@@H](Cc1ccc(Cl)cc1)c1cccc(C#N)c1`, for which the Potency entry (in [1]; with PA-1; in the experiment on Tov-21-G) was “inactive” in each case.
`COc1ccc2c3ccnc4ccc(=O)n(c2c1)c43`: the Potency result in the experiment with CAOV3 was “inactive”. In addition, in the experiment with PA-1, the Potency was 25.1 µM (active).
In the case of `CCOC(=O)CCC(=O)O[C@H]1[C@H](O[C@@H]2[C@@H](C)[C@H](O[C@H]3C[C@@](C)(OC)[C@@H](O)[C@H](C)O3)[C@@H](C)C(=O)O[C@H](CC)[C@@](C)(O)[C@H](O)[C@@H](C)C(=O)[C@H](C)CC2(C)O)O[C@H](C)C[C@@H]1N(C)C` (some centres not stated), the Potency result in the experiment on PA-1, with SKOV3 and with Tov-21-G was “inactive” in each case.
On to `CCC(=O)Nc1cccc(Oc2nc(Nc3ccc(N4CCN(C)CC4)cc3OC)ncc2Cl)c1`, for which the Potency entry in experiment [11] was “inactive”. Besides, the Potency in experiment [4] was 6.74 µM (active).
With `CCN(CC)Cc1cccc(/C=C/c2nc3ccc(F)cc3c(=O)n2-c2ccccc2Cl)n1`, the figures for the Potency (in experiment [4]; with SKOV3) were 19 µM (active) and 20 µM (active), respectively. For the same compound, the Potency result (in experiment [1]; with CAOV3) was “inactive” in each case.
For `C=C1C(=O)O[C@@H]2/C=C(/C)CC3C=C(C[C@H](OC(=O)/C(C)=C\C)[C@@H]12)C(=O)O3` (some centres not stated), the Potency result with CAOV3, with PA-1, with SKOV3 and in the experiment with Tov-21-G was “inactive” each time.
Take `Cc1c(C(=O)NCCCO)cnn1-c1nc(-c2cccc(C(F)(F)F)c2)cs1`: the Potency in experiment [4] is 2.39 µM (active). In addition, the Potency result in the experiment on CAOV3, in the experiment on PA-1 and in the experiment on Tov-21-G was “inactive” each time.
Take `C[C@@H](CN1CCC(n2c(=O)[nH]c3cc(Cl)ccc32)CC1)NC(=O)c1ccc2ccccc2c1`: the figures for the Potency in [3] and in [4] were 10.7 µM (active) and 0.239 µM (active), respectively. Further, the Potency result in the experiment with SKOV3 and in the experiment with Tov-21-G was “inactive” in each case.
